From PubChem BioAssay (NCI)
About 83,000 compounds went through this panel and 20% of them were active in at least one assay; those are over-represented in the sample as a whole.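 Compound tested at a single concentration for 48 hours in 96-well plates; a percent growth value below 10 was scored as active.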 Active and inactive are the calls of the source.

Key:
Experiment in all cases: NCI-60 one-dose screen, 48 h (100 = growth as untreated, 0 = no growth, -100 = all killed)
Settings in all cases: 10 µM unless noted
SR leukemia = system: SR leukemia
RPMI-8226 leukemia = system: RPMI-8226 leukemia
OVCAR-8 ovarian = system: OVCAR-8 ovarian
OVCAR-5 ovarian = system: OVCAR-5 ovarian
OVCAR-4 ovarian = system: OVCAR-4 ovarian
SK-OV-3 ovarian = system: SK-OV-3 ovarian
IGROV1 ovarian = system: IGROV1 ovarian
OVCAR-3 ovarian = system: OVCAR-3 ovarian
HS 578T breast = system: HS 578T breast
NCI/ADR-RES ovarian = system: NCI/ADR-RES ovarian

Measured: growth

CCN(C(=O)c1cc2ncccc2[nH]1)[C@H]1CCC[C@@H](NCc2cccc(F)c2)C1
inactive: SR leukemia 99.6% | RPMI-8226 leukemia 91.8% | OVCAR-8 ovarian 103% | OVCAR-5 ovarian 81.6% | OVCAR-4 ovarian 104% | SK-OV-3 ovarian 103% | IGROV1 ovarian 91.1% | OVCAR-3 ovarian 95.7% | HS 578T breast 109% | NCI/ADR-RES ovarian 89.1%

O=C(/C=C/CN1CCOCC1)Nc1cc2c(Nc3cccc(Cl)c3F)ncnc2cc1OCCOC(F)F
inactive: SR leukemia 97.1% | RPMI-8226 leukemia 84.5% | OVCAR-8 ovarian 67.6% | OVCAR-5 ovarian 49.5% | OVCAR-4 ovarian 82.4% | OVCAR-3 ovarian 68.3% | HS 578T breast 64.9% | NCI/ADR-RES ovarian 60.9%
active: SK-OV-3 ovarian 9.17% | IGROV1 ovarian 6.79%

CN(C)C/C=C/C(=O)Nc1cc2c(Nc3cccc(Cl)c3F)ncnc2cc1OCCOC(F)F
active: SK-OV-3 ovarian -0.955% | IGROV1 ovarian -21.7%
inactive: SR leukemia 51.6% | RPMI-8226 leukemia 58.6% | OVCAR-8 ovarian 34.7% | OVCAR-5 ovarian 29.7% | OVCAR-4 ovarian 27.9% | OVCAR-3 ovarian 23.9% | HS 578T breast 11.2% | NCI/ADR-RES ovarian 32.9%

O=C(/C=C/CN1CCCCC1)Nc1cc2c(Nc3ccc(F)c(Cl)c3F)ncnc2cc1OCCOC(F)F
inactive: SR leukemia 11.5% | RPMI-8226 leukemia 12.7% | OVCAR-8 ovarian 19.5% | OVCAR-5 ovarian 34.8% | OVCAR-4 ovarian 12.9%
active: SK-OV-3 ovarian -6.19% | IGROV1 ovarian -9.94% | OVCAR-3 ovarian 0.43% | HS 578T breast -7.08% | NCI/ADR-RES ovarian 9.16%

NS(=O)(=O)c1ccc(NCC(=O)Nc2ccc(-c3nc4ccccc4s3)cc2)cc1
inactive: SR leukemia 16% | RPMI-8226 leukemia 36.7% | OVCAR-8 ovarian 82.7% | OVCAR-5 ovarian 106% | OVCAR-4 ovarian 67.2% | SK-OV-3 ovarian 106% | IGROV1 ovarian 59% | OVCAR-3 ovarian 34.3% | HS 578T breast 98.3% | NCI/ADR-RES ovarian 94%

Cc1cc(C)c2c(=O)[nH]c(SCC(=O)Nc3cccc(S(=O)(=O)N(C)C)c3)nc2n1
inactive: SR leukemia 70.8% | RPMI-8226 leukemia 87.5% | OVCAR-8 ovarian 106% | OVCAR-5 ovarian 97.4% | OVCAR-4 ovarian 105% | SK-OV-3 ovarian 103% | IGROV1 ovarian 40.6% | OVCAR-3 ovarian 111% | HS 578T breast 122% | NCI/ADR-RES ovarian 105%

CC(C)(C)c1cc(-c2nc3ccc(N4CCN(CCO)CC4)cc3[nH]2)cc(C(C)(C)C)c1O
inactive: OVCAR-8 ovarian 83.8% | OVCAR-5 ovarian 90.6% | OVCAR-4 ovarian 76.7% | SK-OV-3 ovarian 84% | IGROV1 ovarian 82.7% | OVCAR-3 ovarian 72.7% | HS 578T breast 67% | NCI/ADR-RES ovarian 93.2%
active: SR leukemia -16% | RPMI-8226 leukemia 1.15%

COc1cc(Br)c(OC)cc1Br
inactive: SR leukemia 111% | RPMI-8226 leukemia 96.2% | OVCAR-8 ovarian 105% | OVCAR-5 ovarian 93% | OVCAR-4 ovarian 102% | SK-OV-3 ovarian 101% | IGROV1 ovarian 79.5% | OVCAR-3 ovarian 96.8% | HS 578T breast 94.1% | NCI/ADR-RES ovarian 95.3%

COc1cc(C2C=C(C)N=C3SC(C)=NN32)cc(OC)c1OC (stereo not given)
inactive: SR leukemia 96.3% | RPMI-8226 leukemia 108% | OVCAR-8 ovarian 104% | OVCAR-5 ovarian 95.9% | OVCAR-4 ovarian 104% | SK-OV-3 ovarian 92.5% | IGROV1 ovarian 101% | OVCAR-3 ovarian 106% | HS 578T breast 114% | NCI/ADR-RES ovarian 101%

COc1cc(-c2nc(-c3nc4ccccc4[nH]3)cc3c2[nH]c2ccccc23)cc(OC)c1OC
active: RPMI-8226 leukemia -4.95%
inactive: SR leukemia 45.2% | OVCAR-8 ovarian 13.2% | OVCAR-5 ovarian 88.8% | OVCAR-4 ovarian 59.5% | SK-OV-3 ovarian 104% | IGROV1 ovarian 18.9% | OVCAR-3 ovarian 31.7% | HS 578T breast 55.8% | NCI/ADR-RES ovarian 32.2%

Clc1nc(Cl)c2ncn(C/C=C/Cn3cnc4c(Cl)nc(Cl)nc43)c2n1
inactive: OVCAR-5 ovarian 112% | OVCAR-4 ovarian 94.6% | SK-OV-3 ovarian 103% | IGROV1 ovarian 17.7% | OVCAR-3 ovarian 60.5% | HS 578T breast 46.3% | NCI/ADR-RES ovarian 99%
active: SR leukemia -14.2% | RPMI-8226 leukemia -17.3% | OVCAR-8 ovarian 7.73%

COc1cc(-c2n[nH]nc2-c2ccc3c(c2)OCCO3)cc(OC)c1OC
inactive: OVCAR-5 ovarian 11.7% | OVCAR-4 ovarian 34.8% | IGROV1 ovarian 21.9% | HS 578T breast 12.7%
active: SR leukemia 9.29% | RPMI-8226 leukemia 0.653% | OVCAR-8 ovarian 9.51% | SK-OV-3 ovarian 3.32% | OVCAR-3 ovarian -33.9% | NCI/ADR-RES ovarian 2.71%

O=c1[nH]c2ccccc2cc1-c1nnc(Cc2ccccc2)o1
inactive: SR leukemia 31.6% | RPMI-8226 leukemia 15.3% | OVCAR-8 ovarian 57.8% | OVCAR-5 ovarian 120% | OVCAR-4 ovarian 61.3% | SK-OV-3 ovarian 92.8% | IGROV1 ovarian 66% | OVCAR-3 ovarian 69.6% | HS 578T breast 90.1% | NCI/ADR-RES ovarian 89.8%

COc1cc(C(=O)N2CCN(C(=O)c3ccco3)CC2)c(N)cc1OCc1ccccc1
inactive: SR leukemia 86.5% | RPMI-8226 leukemia 71.9% | OVCAR-8 ovarian 99.8% | OVCAR-5 ovarian 107% | OVCAR-4 ovarian 92.9% | SK-OV-3 ovarian 113% | OVCAR-3 ovarian 105% | HS 578T breast 91.9% | NCI/ADR-RES ovarian 102%
active: IGROV1 ovarian -5.4%
